Sampled rows, rich in hits. Any-hit rate of the full collection: about 8%.
FMDV antiviral = antivirals against foot and mouth disease virus. hit rate 1.2% among 410,000. FMDV antiviral cell-based qHTS. Potency, µM (highest dose often 57.9 µM), without a hit: top-dose activity change, negative = inhibition, most hits filed as inhibitors; calls by dose curve; tested in HEK293T cells; note: read-out not given here; potency is the fitted concentration of half-maximal effect; % is set by controls: 0 for no effect and ±100 for the full control effect; nearly all actives have a fitted effect of over 45% in size
SARS PLpro yeast = blocks SARS-CoV papain-like protease in a yeast assay; S. cerevisiae expressing SARS-CoV PLpro, growth rescue; AID 485353; Potency, µM (series often up to 32.9 µM), for the others: at the highest dose activity, positive = growth rescue, usual class: activators; hit rate 0.19% among 330,000; calls by dose curve; note: potency is the fitted concentration of half-maximal effect; 0% is about no effect; nearly all actives have a fitted effect of over 55% in size
Lassa entry inh = Lassa virus entry inhibition. hit rate 1.2% among 300,000. AID 540256. Potency, µM (highest dose often 37.9 µM), inactives show top-dose activity change, negative = inhibition, most hits filed as inhibitors. Lassa virus pseudotype entry inhibition, cell reporter; calls by dose curve; tested in HEK293 cells; note: potency is the fitted concentration of half-maximal effect; % is set by controls: 0 for no effect and ±100 for the full control effect; nearly all actives have a fitted effect of over 50% in size
HCMV antiviral = blocks human cytomegalovirus replication | HFF cells, HCMV-luciferase reporter, 72 h; active compounds read low | activity change, negative = inhibition, % at 57.5 µM | hit rate 4.5% among 410,000 | AID 1259415; in the data active = activity change below about -60%; inconclusive = no clear call, values can overlap the other calls; inactive = above about -39%; note: % is set by controls: 0 for no effect and ±100 for the full control effect
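Luciferase read-out from HCMV-luciferase-infected HFFs (MOI 1 PFU/cell) 72 h post infection at 37C; compounds added after 16 h cell attachment; activity normalized between buffer-only basal and Salinomycin (10uM) inhibitor controls.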
Marburg entry inh = inhibitors of Marburg virus binding or cell entry; hit rate 1.8% among 300,000; AID 540276; Potency, µM (doses to about 37.8 µM), inactives show at the highest dose activity change, negative = inhibition, most hits filed as inhibitors; Marburg virus pseudotyped entry inhibition, cell reporter; calls by dose curve; tested in HEK293 cells; note: potency is the fitted concentration of half-maximal effect; % is set by controls: 0 for no effect and ±100 for the full control effect
HCV inh = HCV inhibition; Huh7.5.1 HCVcc-Cre infection, luciferase reporter, 44 h; Potency, µM (series often up to 41.8 µM), without a hit: at the top dose activity change, negative = inhibition, hits mostly inhibitors; hit rate 3.4% among 340,000; active = well fitted inhibition curve with a large enough effect; inconclusive = small, poorly fitted or top-dose-only effect, or another doubt; inactive = no such curve, though single readings can be large or run the other way; note: potency is the fitted concentration of half-maximal effect; % is set by controls: 0 for no effect and ±100 for the full control effect
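Antiviral activity was scored by luciferase reporter output from cells infected with HCVcc-Cre (~0.5 moi) in presence of compound, 44 h infection period, cells seeded 1,000/well 4 h prior.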
Starred values were filed as active, the others as inactive; u = inconclusive; x = no result shown; ! = not active in a repeat; [ ] = remark or other dose.

SMILES | FMDV antiviral | SARS PLpro yeast | Lassa entry inh | HCMV antiviral | Marburg entry inh | HCV inh
CN=C(c1ccco1)n1c(=S)nc(-c2ccco2)n(C)c1=S | 7% | 4% | 7% | 73 | -2%[46.1 µM] | 11µM*
CC(C)N1C(=O)c2ccccc2N(Cc2ccccc2)S1(=O)=O | -21% | -1% | x | -62* | x | -16%
CCCCC1CCC(C(=O)N2CC(=O)Nc3ccc(C)cc3C2c2ccc(F)cc2)CC1 (stereo not given) | -26% | x | u | u | u | x
O=C(/C=C/c1cccc(C(F)(F)F)c1)Nc1cccc(C(F)(F)F)c1 | -54% | -41% | u | -99* | u | u
COc1cc2nc(Cl)nc(N3CCCCC3)c2cc1OC | -28% | -2% | u | 15 | u | -24%
CCC1(c2ccccc2)NC(=O)N(CC(=O)Nc2cc(S(=O)(=O)N3CCCCC3)ccc2OC(C)C)C1=O (stereo not given) | -2% | x | -14% | -10 | u | 10µM*
CCc1ccc(Sc2cc(C(=O)NCc3cccc(OC)c3)c3ccccc3n2)cc1 | -21% | x | u | u | x | x
C=CCc1ccc(OCCCN2CCCC(C)C2)c(OC)c1 (stereo not given) | -4% | 7% | -20% | 32 | u | 25µM*
Cc1ccc(NC(=O)CCNC(=O)c2ccccc2Cl)cc1S(=O)(=O)N1CCCCCC1 | u | 15% | x | -9 | x | u
CCc1ccc(NC(=O)CSc2ccc(-c3sc(C)nc3C)nn2)cc1 | -21% | 3% | x | -39 | x | 11µM*
CC(=O)Nc1ccc(NC(=O)C2Cc3c(-c4ccc(Cl)cc4)ccnc3O2)cc1 (stereo not given) | -17% | x | x | -9 | x | x
CC1=C(C(=O)OC2CCCCCCC2)C(c2cccc(O)c2)NC(=O)N1 (stereo not given) | u | 0% | 1.8µM* | 43 | u | 9%
O=C(NCCCN1CCN(c2ccc(F)cc2)CC1)NC12CC3CC(CC(C3)C1)C2 | -28% | 1% | u | -79* | u | u
O=C(N/N=C\c1cc(Br)ccc1O)c1ccc(S(=O)(=O)N2CCCCC2)cc1 | -2% | u | u | -100* | u | 3.5µM*
CCC[C@H]1[C@@H](NS(=O)(=O)c2ccc(-c3ccccc3)cc2)CC[C@@]23CCCN2C(=O)CCC[C@@H]13 | x | x | x | -6 | x | x
COc1cccc(-c2ccc(O)c(CNCc3cccc(OC)c3OC)c2)n1 | -3% | x | x | x | x | x
Cc1cc2n(n1)CCC(=O)N2Cc1ccc(C(=O)Nc2ccc(Br)c(C)c2)cc1 | -19% | x | 0%[46.1 µM] | -5 | x | x
C=CCOC(=O)[C@H](O)[C@@H](O)C(=O)OCC=C | x | x | x | x | -3%[14.2 µM] | x
CS(=O)(=O)N(C(=O)NC(=O)NC12CC3CC(CC(C3)C1)C2)C1CCCCC1 | -8% | 7% | 9% | -64* | 7%[46.1 µM] | 6%
O=C(O)c1cccc(NS(=O)(=O)c2ccc(Oc3ccc(S(=O)(=O)Nc4cccc(C(=O)O)c4)cc3)cc2)c1 | -16% | x | 7%[46.1 µM] | 53 | u | 24%
CC(C)n1c(SCC(=O)Nc2nc3c(s2)CCCC3)nc2c1c(=O)n(C)c(=O)n2C | 25µM* | 4% | u | -60* | u | -3%
CCOc1cc(C(=O)O/N=C(\N)c2ccccn2)cc(OCC)c1OCC | -7% | -15% | x | 45 | x | u
CC(=O)c1cc(C(=O)N2CCCC(CCC(=O)N(C)CCc3ccccn3)C2)cs1 (stereo not given) | -24% | 0% | 5%[46.1 µM] | -66* | 4%[46.1 µM] | 6%
C=CCN1c2ccccc2[C@]23CCC(=O)N(CCOC)C2=NC(C(=O)OC)=C(C(=O)OC)[C@H]13 | x | x | u | x | 13%[14.2 µM] | x
CCc1cc2c(nc1CC)CCN(CCC(C)=NO[C@H](C)c1cn([C@H](CO)Cc3ccccc3)nn1)C2 | x | x | x | x | -16%[14.2 µM] | x
SMILES | FMDV antiviral | SARS PLpro yeast | Lassa entry inh | HCMV antiviral | Marburg entry inh | HCV inh
CC(=O)OC[C@H]1O[C@H](c2ccc(C(C)=O)cc2)C=C[C@H]1OC(C)=O | x | x | x | x | 2%[14.2 µM] | x
CCOC(=O)NN=C1C[C@@H](O)[C@@H](O)[C@@H]2[C@H]3C(=O)N(Cc4ccccc4)C(=O)[C@@H]3CC[C@@H]12 | x | x | x | x | 25%[14.2 µM] | x
CC(=O)c1ccc(NC(=O)CSC2=Nc3ccccc3N=C(c3ccc(F)cc3)C2)cc1 | -12% | x | 21%[46.1 µM] | 19 | x | x
COc1cc(-c2c(C#N)c(N)nc3c2c(C)nn3-c2ccc(C)c(C)c2)cc(OC)c1OC | -13% | 0% | u | 136 | 21µM* | u
Cc1cc(C(=O)N/N=C/c2c(C)nn(-c3ccccc3)c2C)n[nH]1 | 7% | 0% | -17%[46.1 µM] | 13 | 5%[46.1 µM] | -10%
O=C(CCl)N(Cc1cc(=O)[nH]c2ccccc12)c1ccccc1 | 14µM* | 1% | x | -100* | 3% | u
CCOc1ccc(-c2n[nH]c(C)c2Oc2ccc(OC)cc2)c(O)c1 | 3% | -2% | u | -18 | 0% | 11µM*
CCN1C(=O)NC(CCc2ccccc2)C(C(C)=O)=C1C (stereo not given) | x | x | x | x | -9%[14.2 µM] | x
CCN(Cc1ccc(OC)c(COC)c1)CC1CCCN(CCc2cccc(F)c2)C1 (stereo not given) | -9% | -4% | x | -31 | x | 13µM*
CCCCNC(=O)c1c(-c2ccccc2)c(-c2ccccc2)nn(C)c1=O | -22% | x | u | 5 | 19%[46.1 µM] | x
Cc1n[nH]c(C)c1CCc1nc2c3ccccc3nc(SCC(=O)Nc3ccc(F)cc3)n2n1 | u | x | u | -68* | x | x
CCCCN(CCCC)CC(O)Cn1cc(/C=C/C(=O)c2ccccc2)c2ccccc21 (stereo not given) | -15% | x | u | -106* | u | x
Cc1cc(O)c(C(C)C)cc1NC1=NS(=O)(=O)c2ccccc21 | 4% | 2% | -12% | -72* | -21% | -3%
COCCn1c(=O)[nH]c2cc(C(=O)NCc3ccccc3Cl)ccc2c1=O | -12% | x | u | -69* | u | x
COc1cc(OC)cc(C(=O)NC(=S)Nc2cc3oc4ccccc4c3cc2OC)c1 | -17% | 12% | u | -30 | u | 1.8µM*
Cc1ccc(C(=O)O/N=C/c2c(N3CCOCC3)n(C)c3ccccc23)cc1 | -5% | -23% | u | -100* | u | 6.3µM*
Cc1c(Cl)cccc1NC(=O)CN1C(=O)COc2ccc(S(=O)(=O)N3CCOCC3)cc21 | 4% | x | 21%[46.1 µM] | -21 | x | x
Cc1nc([N+](=O)[O-])cn1CC(Cl)Cn1cc([N+](=O)[O-])nc1C | x | x | x | -3 | x | x
CN(C(=O)c1cccc(NC(=O)C2CCCN(C(=O)OC(C)(C)C)C2)c1)C1CCC1 (stereo not given) | u | 6% | x | -22 | x | -12%
O=C(CS(=O)(=O)Cc1ccccc1)Nc1ccccn1 | 13% | 3% | -5% | -102* | 15% | -6%
Cc1cccc(N2CCN(CC(O)COc3ccccc3)CC2)c1 (stereo not given) | -27% | x | -18% | 81 | u | 26%
